Measured values: PubChem BioAssay (NCI)
Where “and” joins values, the source holds several entries; their conditions need not be identical. Identical values can stand only once. Compounds without any hit were thinned out: in the full panel of roughly 83,000, 20% have a hit.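 Plates (96-well) were seeded with cells, treated with compound at one concentration, and incubated for 48 hours before percent growth was determined.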 Calls of active or inactive are those of the source. The calls were made as follows: active = growth percent below 10; inactive = the rest.

Assays:
Experiment in all cases: NCI-60 one-dose screen, 48 h (100 = growth as untreated, 0 = no growth, -100 = all killed)
Settings in all cases: 10 µM unless noted
HCT-15 colon = test system: HCT-15 colon
HT29 colon = test system: HT29 colon
SNB-75 CNS = test system: SNB-75 CNS
SNB-19 CNS = test system: SNB-19 CNS
U251 CNS = test system: U251 CNS
PC-3 prostate = test system: PC-3 prostate
SK-MEL-5 melanoma = test system: SK-MEL-5 melanoma
LOX IMVI melanoma = test system: LOX IMVI melanoma
SK-MEL-28 melanoma = test system: SK-MEL-28 melanoma
SK-MEL-2 melanoma = test system: SK-MEL-2 melanoma
EKVX NSCLC = test system: EKVX NSCLC
UO-31 renal = test system: UO-31 renal
TK-10 renal = test system: TK-10 renal
ACHN renal = test system: ACHN renal
CAKI-1 renal = test system: CAKI-1 renal
A498 renal = test system: A498 renal
HL-60(TB) leukemia = test system: HL-60(TB) leukemia
CCRF-CEM leukemia = test system: CCRF-CEM leukemia
SN12C renal = test system: SN12C renal
UACC-62 melanoma = test system: UACC-62 melanoma

Measured: growth

Cc1ccc(N2CCN(CCC#N)CC2)cc1
inactive: HCT-15 colon 97.2% | HT29 colon 103% | SNB-75 CNS 79.5% | SNB-19 CNS 87.9% | U251 CNS 97.8% | PC-3 prostate 92.5% | SK-MEL-5 melanoma 82% | LOX IMVI melanoma 101% | SK-MEL-28 melanoma 98.7% | SK-MEL-2 melanoma 110% | EKVX NSCLC 95.5% | UO-31 renal 82.6% | TK-10 renal 89.5% | ACHN renal 101% | CAKI-1 renal 87.1% | A498 renal 137% | HL-60(TB) leukemia 87% | CCRF-CEM leukemia 92%

CN(C)c1ccc([N+](=O)[O-])c([N+](=O)[O-])c1
inactive: HCT-15 colon 110% and 100% | HT29 colon 109% and 102% | SNB-75 CNS 93% and 86.4% | SNB-19 CNS 106% and 102% | U251 CNS 101% and 96.9% | PC-3 prostate 105% and 100% | SK-MEL-5 melanoma 101% and 97% | LOX IMVI melanoma 93% | SK-MEL-28 melanoma 104% | SK-MEL-2 melanoma 90% and 103% | EKVX NSCLC 96% and 96.2% | SN12C renal 105% and 97.7% | UO-31 renal 117% and 84.7% | TK-10 renal 135% and 114% | ACHN renal 98.1% and 106% | A498 renal 109% | HL-60(TB) leukemia 66.7% and 88.1% | CCRF-CEM leukemia 80.9% and 94.2%
-35% (active) and 87.6% (inactive): CAKI-1 renal

COC[C@H]1OC(=O)c2coc3c2[C@@]1(C)C1=C(C3=O)[C@@H]2CCC(=O)[C@@]2(C)C[C@H]1OC(C)=O
active: SNB-75 CNS -21% | SK-MEL-5 melanoma -16.9%
inactive: HCT-15 colon 53.8% | HT29 colon 34.4% | SNB-19 CNS 66.2% | U251 CNS 70.5% | PC-3 prostate 25.1% | UACC-62 melanoma 15.7% | LOX IMVI melanoma 54.3% | SK-MEL-2 melanoma 17.3% | EKVX NSCLC 42.1% | SN12C renal 43.3% | UO-31 renal 31.4% | TK-10 renal 38.8% | ACHN renal 42.2% | CAKI-1 renal 32.2% | HL-60(TB) leukemia 25.8% | CCRF-CEM leukemia 46.6%

S=P(SP(=S)(c1ccccc1)c1ccccc1)(c1ccccc1)c1ccccc1
active: CCRF-CEM leukemia -61.3%
inactive: HCT-15 colon 97% | HT29 colon 101% | SNB-75 CNS 91.2% | SNB-19 CNS 103% | U251 CNS 101% | PC-3 prostate 93.5% | SK-MEL-5 melanoma 99.9% | LOX IMVI melanoma 98.5% | SK-MEL-28 melanoma 111% | SK-MEL-2 melanoma 96.6% | EKVX NSCLC 97.6% | SN12C renal 97.5% | UO-31 renal 95.2% | TK-10 renal 96.8% | ACHN renal 99.4% | CAKI-1 renal 97.9% | A498 renal 98.3% | HL-60(TB) leukemia 48.5%

CC[C@H](CC[C@@H](C)[C@H]1CC[C@H]2[C@@H]3CC[C@H]4C[C@]5(CC[C@]4(C)[C@H]3CC[C@]12C)OO[C@](C)(C(F)(F)F)O5)C(C)C
inactive: HCT-15 colon 97% | HT29 colon 102% | SNB-75 CNS 66.7% | SNB-19 CNS 90.4% | U251 CNS 100% | PC-3 prostate 94.2% | SK-MEL-5 melanoma 99.4% | LOX IMVI melanoma 92.9% | SK-MEL-28 melanoma 89.9% | SK-MEL-2 melanoma 101% | EKVX NSCLC 96.2% | SN12C renal 81.2% | UO-31 renal 78.8% | TK-10 renal 109% | ACHN renal 98.7% | CAKI-1 renal 81.7% | A498 renal 97.3% | HL-60(TB) leukemia 106% | CCRF-CEM leukemia 100%

COc1ccc(N(CC(=O)NCCC[Te]c2ccccc2)C(=O)c2ccccc2)cc1
inactive: SNB-75 CNS 69.5% | SNB-19 CNS 36.2% | U251 CNS 14.4% | SK-MEL-5 melanoma 55.2% | LOX IMVI melanoma 32.8% | SK-MEL-28 melanoma 145% | SK-MEL-2 melanoma 101% | SN12C renal 19.9% | UO-31 renal 12.9% | TK-10 renal 97.7% | ACHN renal 87.7% | CAKI-1 renal 84.9% | A498 renal 16.1% | HL-60(TB) leukemia 36.9% | CCRF-CEM leukemia 15.1%
active: HCT-15 colon 9.28% | HT29 colon -25.5% | PC-3 prostate 7.26% | EKVX NSCLC 2.14%

CC[C@H](C)[C@H](NC(=O)c1ncccn1)C(=O)N(C)[C@H](C[C@@H](OC(C)=O)c1nc(C(=O)N[C@@H](Cc2ccccc2)C[C@H](C)C(=O)OC)cs1)C(C)C
inactive: HCT-15 colon 10.3% | SNB-19 CNS 44.1% | U251 CNS 16.7% | PC-3 prostate 27.7% | SK-MEL-5 melanoma 21.5% | LOX IMVI melanoma 21.4% | SK-MEL-28 melanoma 50.3% | SK-MEL-2 melanoma 43.9% | EKVX NSCLC 58.5% | SN12C renal 45.7% | UO-31 renal 50.5% | ACHN renal 50.8% | CAKI-1 renal 61% | A498 renal 28.1% | CCRF-CEM leukemia 10.4%
active: HT29 colon -2.02% | SNB-75 CNS -3.1% | HL-60(TB) leukemia -42.8%
